Exocytosis inh = lytic granule exocytosis inhibition | inhibition, % at 10 µM | TALL-104 LAMP-1 surface exposure, flow cytometry; cells stimulated with thapsigargin and PMA | 360,000 compounds, 0.66% hits;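 active = inhibition above about 55%, limit read from the data; inconclusive = no clear call, values can overlap the other calls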
IDE act = boosts human insulin-degrading enzyme activity in HEK cells; P14735; FAbeta-B cleavage, fluorescence polarization; 0% vehicle, 100% cell-free pure enzyme wells; activation, % at 5.96 µM; 340,000 compounds, 0.073% hits;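 active = activation above the mean of all tested compounds plus 3 SD, set per screening campaign, cut at about 17% in these data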
IDE inh = inhibits human insulin-degrading enzyme in HEK cells; P14735; FAbetaB cleavage, fluorescence polarization; inhibition, % at 5.59 µM; 320,000 compounds, 0.41% hits;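 active = percent inhibition above the average of all tested compounds plus 3 SD, set per screening campaign, cut at about 16% in these data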;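 note: IDE supplied by intact live HEK cells; FP after avidin binding of uncleaved biotin substrate so inhibition keeps polarization high; 0% = DMSO wells and 100% = 60 µM reference IDE inhibitor Ii1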
PP5 inh = blocks human protein phosphatase 5 activity; 320,000 compounds, 0.18% hits; purified PP5c, OMFP substrate fluorescence; P53041; inhibition, % at 6.7 µM;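 active = inhibition above the campaign's mean inhibition across all tested compounds plus 3 SD, cut at about 9.5% in these data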;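 note: 0% = DMSO only and 100% = 100 µM cantharidin control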
PP1 counter = blocks human PP1-alpha phosphatase, a PP5 counter-screen. purified PP1alpha, OMFP fluorescence. AID 2235. 320,000 compounds, 0.9% hits. inhibition, % at 6.7 µM;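 active = inhibition above the mean inhibition of all tested compounds plus 3 SD, computed separately for each screening campaign, cut at about 15% in these data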
Target sequence (P62136 whole entry, looked up): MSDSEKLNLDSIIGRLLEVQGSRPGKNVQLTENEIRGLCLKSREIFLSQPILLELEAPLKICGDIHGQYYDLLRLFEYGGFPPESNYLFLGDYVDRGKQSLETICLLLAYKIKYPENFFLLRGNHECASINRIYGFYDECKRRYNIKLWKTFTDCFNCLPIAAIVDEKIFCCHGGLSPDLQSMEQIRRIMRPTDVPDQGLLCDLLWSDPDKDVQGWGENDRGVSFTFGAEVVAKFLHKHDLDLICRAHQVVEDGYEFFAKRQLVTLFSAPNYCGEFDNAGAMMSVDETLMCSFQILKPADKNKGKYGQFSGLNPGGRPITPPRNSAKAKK
SKKanGAS inh = inhibitors of SKKanGAS S. pyogenes growth in kanamycin (SK-promoter or general growth effect); BacTiter-Glo, 6 h; inhibition, % at 7.5 µM; 300,000 compounds, 1.3% hits; AID 1662;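 active = mean replicate score, as percent of positive control median, at least 50; inconclusive = mean below 50 but one replicate at or above 50; inactive = mean and every replicate below 50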;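 note: strain carries kanamycin resistance gene driven by streptokinase promoter and grows in 40 µg/ml kanamycin; loss of luminescence reflects streptokinase promoter inhibition or plain growth inhibition; 0% = median of DMSO wells and 100% = positive control at its reference dose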
PP5 inh confirm = confirmation of human PP5 phosphatase inhibitors | shares compounds with PP5 inh | Purified PP5, fluorogenic phosphatase substrate, fluorescence | inhibition, % at 6.7 µM | 460 compounds, 22% hits; in the data active = inhibition above about 9.5%
PP1 inh counter = counter-screen for PP5 inhibitors: human PP1 phosphatase inhibition. 460 compounds, 4% hits. AID 2355. PP1 enzyme, fluorescent phosphatase substrate. inhibition, % at 6.7 µM. shares compounds with PP5 inh; in the data active = inhibition above about 16%
An asterisk follows results filed as active; ? = inconclusive; / = no result given. An excerpt weighted towards active compounds, which were near 2.8% of everything screened.

SMILES	Exocytosis inh	IDE act	IDE inh	PP5 inh	PP1 counter	SKKanGAS inh	PP5 inh confirm	PP1 inh counter
CCCCc1c(Cc2cccc(F)c2)ncn1CCc1ccccc1OC	14	/	/	/	/	/	/	/
Cc1ccc(CNC(=O)c2ccc(C#CC(C)(C)O)s2)cc1	0	-1	9	9.6*	1	8	-3	-2
Cc1cc(C(=O)N2C(C)CCCC2C)no1 (stereo not given)	-7	-1	-7	-2	0	2	/	/
CCC(=O)Nc1cccc(NC(=O)CSc2nnc(-c3ccc(NS(C)(=O)=O)cc3)n2CC)c1	2	7	-1	9.7*	2	-2	-4	-5
NC(=O)c1cccc(-c2cc(Nc3ccc(OC(F)(F)F)cc3)ncn2)c1	-6	-3	5	10*	10	-26	6	9
CC(=O)NCCc1ccc(S(=O)(=O)NCc2ccc3c(c2)OCO3)cc1	0	2	-3	1	-4	-9	/	/
COc1ccc(CCn2c(C)nc3ccccc3c2=O)cc1OC	-1	0	0	1	0	-6	/	/
CC(C)C[C@H](NC(=O)c1[nH]cnc1C(=O)N[C@H](C)c1ccccc1)C(=O)OC(C)(C)C	-6	2	2	10*	11	57*	8	9
O=c1c2cc(N3CCOCC3)ccc2[nH]c(=S)n1Cc1ccco1	-5	-3	1	10*	9	1	-3	-1
O=C(CCCCCNC(=O)c1ccccc1Br)N=Nc1c(O)[nH]c2ccccc12	-6	11	-2	4	4	0	/	/
O=C(Cn1c(NCCO)nc2ccccc21)c1ccco1	-2	2	5	10*	-5	-7	-5	-4
CC(=O)Nc1ccc(-c2ccnc3c2CC(C(=O)Nc2cccnc2)O3)cc1 (stereo not given)	-8	/	/	/	/	/	/	/
CN(C)CCNC(=O)C1(O)c2cc(Br)ccc2NC(=O)N1c1ccc(Cl)cc1 (stereo not given)	6	1	1	1	-2	-1	/	/
CCN(CC)CCCN1CC(=O)N2[C@@H](Cc3c([nH]c4ccccc34)C2(C)C)C1=O	-3	1	5	2	5	1	/	/
O=C1C(Nc2cccc(O)c2)=C(N2CCCCC2)C(=O)c2ccccc21	-2	6	-2	8	-2	3	/	/
C[C@H](NC(=O)c1nc[nH]c1C(=O)N[C@@H](Cc1ccccc1)C(=O)OC(C)(C)C)C(=O)OC(C)(C)C	2	6	-3	11*	11	7	7	10
Cc1cc(NS(=O)(=O)c2ccc(Nc3nc(-c4ccc(C)c(C)c4)cs3)cc2)no1	1	1	-1	11*	4	15	5	9
Cc1ccc(OCCn2cc(/C=N/NC(=O)c3ccncc3)c3ccccc32)cc1	10	0	2	9.9*	8	6	1	3
O=C1OCCC1Sc1nnc(-c2ccc3c(c2)OCO3)o1 (stereo not given)	-7	-2	0	1	-2	17	/	/
O=c1c2ccc(Cl)cc2[nH]c(=S)n1Cc1cccnc1	3	0	6	11*	-3	2	-4	-3
CCCCCCCCN1C(=O)[C@H](CC(=O)N2CCN(C(=O)OCC)CC2)C[C@@]2(C(=O)OC)CC(C)(C)CC=C12	1	/	/	/	/	/	/	/
CCOC(=O)c1c(NC(=O)C2C3CCC(O3)C2C(=O)O)sc(C)c1-c1ccc(F)cc1 (stereo not given)	3	2	10	13*	4	11	1	4
COc1cc(CN2CCN(CC#Cc3ccccc3)CC2CCO)cc(OC)c1 (stereo not given)	-2	3	/	/	/	-3	/	/
CCOC(=O)c1nn(-c2ccc(C)cc2)c(=O)c2c(N)scc12	21	2	-1	10.0*	4	4	23*	-3
Cc1ccc([C@@H]2CC(=O)[C@@H]3CN(S(=O)(=O)c4ccc(C)cc4)[C@H](c4ccc(Cl)cc4)C[C@@H]3N2S(=O)(=O)c2ccc(C)cc2)cc1	4	/	/	/	/	/	/	/
SMILES	Exocytosis inh	IDE act	IDE inh	PP5 inh	PP1 counter	SKKanGAS inh	PP5 inh confirm	PP1 inh counter
CC1(C)CC(=O)C2=C(C1)c1c(ccc3ccccc13)NC2c1ccc(OCC(=O)O)cc1 (stereo not given)	2	-3	-2	9.8*	-2	-3	-2	1
O=c1c2cc(N3CCOCC3)ccc2[nH]c(=S)n1Cc1cccc(Cl)c1	4	3	0	3	-4	11	/	/
NS(=O)(=O)c1ccc(Nc2nc3ccccc3nc2NS(=O)(=O)c2cccc([N+](=O)[O-])c2)cc1	0	2	-3	11*	7	6	6	14
CCOC(=O)c1nn(-c2ccc(F)cc2)c(=O)c2c(N)scc12	0	0	-9	3	-2	-6	/	/
COc1ccccc1CC(=O)O/N=C(\N)Cc1cccc2ccccc12	0	-1	-3	12*	5	12	-2	-3
O=C(NNC(=O)c1ccc[nH]1)Nc1cc(Cl)cc(Cl)c1	-14	/	3	16*	8	-3	-3	-8
O=C1OCCC1Sc1nnc(-c2cccc(Br)c2)o1 (stereo not given)	1	-2	-1	12*	-4	-1	-3	-3
CC(C)NC(=O)Cn1c(SCC(=O)NC2CCCC2)nc2ccccc21	-2	0	-2	0	-2	-4	/	/
CCOC(=O)c1c(NC(=O)C2C3CCC(O3)C2C(=O)O)sc2c1CCC(CC)C2 (stereo not given)	4	3	2	14*	8	22	2	4
COc1ccccc1N1CCN(c2nc(C)nc3c2oc2ccccc23)CC1	7	-5	8	10*	1	?	1	0
CCc1ccc(C2=NN(c3ccc(S(N)(=O)=O)cc3)C(c3ccc(F)cc3)C2)cc1 (stereo not given)	17	7	-3	12*	-2	102*	2	1
CCN(CC(=O)Nc1ccc(NC(C)=O)cc1)CC(=O)Nc1cccc(Cl)c1	6	3	2	9.8*	0	4	-3	-2
COc1ccc(S(=O)(=O)N2CCN(C/C=C/c3ccccc3)CC2)cc1F	16	3	2	3	-4	0	/	/
CCN(CC)CCN(Cc1cc2cc3c(cc2[nH]c1=O)OCO3)C(=S)NCCCOC	-4	4	3	12*	1	0	-5	-4
COc1ccc(OCCNC(=O)c2cccc(Oc3ccc(C(F)(F)F)cc3[N+](=O)[O-])c2)cc1	-1	5	3	10*	3	6	3	-3

High-throughput results from PubChem.
